“And” between values parts separate entries of the source, which are not always exact repeats. Equal values may be shown once. In all, about 360,000 compounds went through this assay and about 11,000 (3.1%) were called active. Many of the other results were omitted from the sample, so actives are more common in it than they were. Unmarked numbers belong to inactive results. Rule as the data show it: active = activity change below about -30%; inactive = the rest.
Target: D(1A) dopamine receptor (Homo sapiens) (UniProt P21728)
Sequence (P21728 whole entry, looked up): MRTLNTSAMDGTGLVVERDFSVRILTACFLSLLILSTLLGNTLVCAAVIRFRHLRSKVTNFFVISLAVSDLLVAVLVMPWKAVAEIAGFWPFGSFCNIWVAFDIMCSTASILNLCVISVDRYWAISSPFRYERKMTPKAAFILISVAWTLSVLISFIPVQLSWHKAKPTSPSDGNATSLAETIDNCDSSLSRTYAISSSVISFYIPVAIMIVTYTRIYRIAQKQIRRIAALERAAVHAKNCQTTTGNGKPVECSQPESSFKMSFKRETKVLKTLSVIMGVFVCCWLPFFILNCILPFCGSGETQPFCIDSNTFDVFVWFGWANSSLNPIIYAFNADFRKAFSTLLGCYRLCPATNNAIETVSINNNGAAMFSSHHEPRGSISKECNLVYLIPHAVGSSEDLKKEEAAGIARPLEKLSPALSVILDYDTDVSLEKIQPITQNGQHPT
Experiment: Antagonist of Human D 1 Dopamine Receptor: qHTS
Details: HEK293 TREx D1 cells, calcium flux, dopamine EC80; at 10 µM; hits give low values
Procedure, shortened: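 Using tetracycline-induced force-coupled D1 Hek293 cells and a calcium dye, signals were followed for 180 s after compound, then for 180 s after EC80 dopamine, to detect inhibitors.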
% is scaled to controls: 0 for no effect and ±100 for the full control effect.

Structure (SMILES)	activity change, negative = inhibition
O=C(Cn1c(=O)nc(-c2ccccc2)c2cc(Cl)ccc21)NCc1ccc(Cl)cc1	7.3%
Cn1c(=O)c2sccc2n2c(CCC(=O)NCc3ccccc3Cl)nnc12	-4.17%
CCc1cccc(NC(=O)CCNS(=O)(=O)c2cccc3nonc23)c1	8.81% and 29.5%
CCOc1ccc(OCC)c(NC(=O)CN(c2ccc(C)cc2)S(=O)(=O)c2c(C)n[nH]c2C)c1	-7.76%
COc1ccc(CCNC(=O)CN2CCC(n3nnc4cc(F)ccc43)CC2)cc1OC	-3.98%
COc1cccc(NC(=S)C(C#N)=C2N(C)c3ccccc3N2C)c1	0.557%
CCc1ccc(C(=O)COC(=O)c2ccco2)cc1	3.84%
COc1cccc(C(=O)NCc2ccc3c(c2)CCN3C(=O)c2ccncc2)c1	-7.86%
Cc1ccc([C@@H]2CC=C(C(=O)O)[C@H](c3cccc(Cl)c3)N2S(=O)(=O)c2ccc(C)cc2)cc1	-12.2%
COc1ccc(/C=C/c2noc(-c3ccccc3O)n2)cc1OC	4.82%
OCCn1c(-c2ccccc2)csc1=Nc1ccccc1	-45.5% (active)
COc1ccc(NC(=O)Cn2c(-c3ccc(OC)cc3)cn(-c3ccc(C)cc3)c2=O)cc1	3.29%
Cc1ccc(NC(=O)N2CCC(c3nc4c(nnn4Cc4c(F)cccc4Cl)c(=O)[nH]3)CC2)cc1	-40.8% (active)
CCc1ccccc1OCCSc1nc(-c2cccs2)nc2cc(=O)[nH]n12	-43.9% (active)
CCCn1c(NCc2ccc(N(CC)CC)cc2)nc2ccccc21	7.83%
COc1ccc(C(C)=O)cc1COc1ccc(Cl)c(C)c1	0.455%
CCOc1ccccc1NC(=O)C1CCCN(S(=O)(=O)c2cn(C)cn2)C1 (stereo not drawn)	-15.7%
CC(C)c1ccc(OCC(=O)N(Cc2ccc(N(C)C)cc2)C2CCS(=O)(=O)C2)cc1 (stereo not drawn)	12%
CCN(Cc1ccccc1)S(=O)(=O)c1cc(C(=O)O)ccc1OC	27.7%
O=[S+]([O-])(c1ccc2c(c1)OCCO2)N1CCN([S+](=O)([O-])c2c(Cl)cc(Cl)cc2Br)CC1	-16.4%
CCOC(=O)Cc1ccc(NC(=O)Nc2c[nH]c(=O)[nH]c2=O)cc1	0.423%
Cc1ccc(Cl)cc1-n1ncc2c(N3CCC(C(N)=O)CC3)ncnc21	-13.9%

Structure (SMILES)	activity change, negative = inhibition
CCOc1ccc(N2CC(c3nc4ccccc4n3CCOc3ccc(OC)cc3)CC2=O)cc1 (stereo not drawn)	-7.94%
Cc1ccccc1NC(=O)Cn1c(=O)n(Cc2ccco2)c(=O)c2ccc(C(=O)NC3CCCC3)cc21	-18.2%
Cc1cc(OCC(=O)NC2CCN(C)CC2)ccc1[N+](=O)[O-]	-13%
CCN(CC(=O)NCc1ccco1)S(=O)(=O)c1ccc(F)cc1	-0.842%
CCCOC(=O)c1c(NC(=O)c2cc3nc(-c4ccc(OC)cc4)cc(C(F)(F)F)n3n2)sc2c1CCCC2	1.36%
Nc1nc(COC(=O)CCC(=O)c2ccc(Cl)cc2)nc(Nc2ccccc2)n1	-34.3% (active)
Cc1c(Cl)cccc1NC(=O)Cn1cc(C(=O)c2cccs2)c2ccccc21	-23.5%
Nn1c(SCC(=O)NC2CCCC2)nnc1-c1ccccc1F	10.8%
COc1ccccc1CNS(=O)(=O)c1ccc2c(c1)NC(=O)CS2	7.86%
COc1ccc(-c2noc(-c3ccc(N4CCN(c5ccccc5)CC4)c([N+](=O)[O-])c3)n2)cc1OC	-6.01%
CN(C)CCCn1c(-c2ccc(Cl)cc2)csc1=Nc1ccccc1	-34.7% (active)
CC(C)(C)NC(=O)CSc1nnc(NC(=O)CCc2ccccc2)s1	-22.4%
COc1cccc(CNC(=O)Cn2c(=O)c3cccn3c3ccc(F)cc32)c1OC	4%
COC(=O)c1ccccc1NC(=O)c1ccc2c(=O)n3c(nc2c1)CCCCC3	5.25%
Cn1c(CN2CCOCC2)nc2cc(NC(=O)c3ccc(Cl)cc3)ccc21	-2.81%
COCCn1c(=O)[nH]c(=O)c2cc(C(=O)c3cc(OC)ccc3O)cnc21	12.3%
O=C(Nc1nnc(COc2ccccc2)s1)Nc1ccccc1F	-5.26%
O=C(Nc1ccc2oc(-c3ccc(O)c(Br)c3)nc2c1)c1cc2ccccc2o1	-6.68%
COc1cccc(CNC(=O)C2CCN(S(=O)(=O)c3ccc4c(ccn4C)c3)CC2)c1	-13.2%
O=C(CCC1CCCC1)N=C1SC2CS(=O)(=O)CC2N1Cc1ccccc1 (stereo not drawn)	-43% (active)
COc1cc(C(=O)Nc2ccc(OCc3cc(=O)n4cc(C)sc4n3)cc2)cc(OC)c1OC	-16.6%
NS(=O)(=O)c1ccc(Nc2nc(-c3ccccc3)cs2)cc1	-31.8% (active)

Structure (SMILES)	activity change, negative = inhibition
CCCc1cc(C(=O)Nc2ccc(Cl)cn2)cs1	11%
O=C(NCCc1c[nH]c2ccccc12)C1CCN(Cc2ccc(Br)cc2)CC1	-56.3% (active)
Fc1cccc(-n2ncc3c2ncn2nc(-c4ccccc4Cl)nc32)c1	-8.03%
N#Cc1c(NC(=O)CCCl)sc2c1CCCCC2	-30.1% (active)
Cc1ccc(-c2nn3c(=O)cc(CN4CCN(C(=O)Nc5cccc(C(F)(F)F)c5)CC4)nc3s2)cc1	4.59%
Cc1cc(OCCCN2CCN(Cc3ccccc3)CC2)ccc1[N+](=O)[O-]	-35.7% (active)
CC(C)c1ccc2c(c1)c(SC(C)(C)C)c(CC(C)(C)C(=O)O)n2Cc1ccc(Cl)cc1	-36.5% (active) and -38.2% (active)
COc1ccc(-c2noc(CSc3nc(C)cc(=O)[nH]3)n2)cc1OC	12.5%
Cc1cccc(-c2ncc(CN3CCC(CO)(CCCc4ccccc4)CC3)cn2)c1	16.2%
Cc1ccccc1Nc1nn2c(=O)c3ccc(C(=O)NCCc4ccc(Cl)cc4)cc3nc2s1	-2.1%
CCCSc1nc2[nH]ncc2c(=O)[nH]1	-32.5% (active)
Cc1ccccc1CSCCNC(=O)C1CCN(S(=O)(=O)Cc2ccccc2)CC1	-13.9%
COCCNC(=O)c1ccc(S(=O)(=O)c2ccc(Cl)cc2)c(NC(C)=O)c1	-3.29%
COCC(C)NS(=O)(=O)c1ccc(N2CCCCS2(=O)=O)cc1 (stereo not drawn)	-32.2% (active)
CCOC(=O)C1CCCN(C(=O)c2ccc(C)c(S(=O)(=O)N3CCCCC3)c2)C1 (stereo not drawn)	-1.15%
CCOC(=O)c1cc2c(=O)n3ccccc3nc2n(Cc2ccco2)c1=NC(=O)c1ccc(F)cc1	-29.5%
O=C(Cn1[nH]c(=O)c2ccccc2c1=O)Nc1cccc(-c2nnc3n2CCCCC3)c1	-31.5% (active)
COc1ccc(N2CCN(CCNC(=O)c3nnc(Cc4c(F)cccc4Cl)o3)CC2)cc1	5.46%
CCOC(=O)c1ccc(NC(=O)CSc2nc3c([nH]c4ccccc43)c(=O)n2C)cc1	-5.11%
NC(=O)N1CCCC1C(=O)Nc1ccc(Cl)c(Cl)c1 (stereo not drawn)	-6.92%
CCOC(=O)c1c(C)[nH]c(C2=NNC(=NC(C)COC)SC2)c1C (stereo not drawn)	-30% (active)
COC(=O)c1sc2ncccc2c1-n1c(C)ccc1C	1.1%

Structure (SMILES)	activity change, negative = inhibition
COc1ccc(NC(=O)CCNS(=O)(=O)c2ccc3c(c2)CCCC(=O)N3)cc1Cl	1.62%
CCN(CC(=O)Nc1ccc(S(=O)(=O)N2CCCC2)cc1)CC(=O)Nc1cccc(OC)c1	-18.1%
O=C(CCN1C(=O)c2ccccc2C1=O)NNC(=O)c1ccc(Cl)cc1Cl	-4.44%
Cc1cc(NC(=O)Nc2ccc(Cl)cc2)n(-c2ccccc2)n1	-15.2%
Cc1nn(-c2ccc(F)cc2)c(-n2cccc2)c1C(=O)N1CCN(c2ccccc2)CC1	21%
Cc1ccc(NC(=O)CSc2nc3c([nH]c4ccccc43)c(=O)n2-c2ccccc2)cc1Cl	-8.44%
CCn1c(CSc2ncccn2)nnc1SCC(=O)N1c2ccccc2CC1C (stereo not drawn)	-3.34%
CCOc1cc(NC(=S)NCc2ccco2)c(OCC)cc1NC(=O)c1ccco1	-1.48%
O=C(NCc1ccc(F)cc1)c1ccc(Cn2c(SCc3ccc(F)cc3)nc3cccnc32)cc1	-10.7%
Cc1ccccc1CN1CCC(CNC(=O)c2c(C)oc3ncnc(N4CCCCC4)c23)CC1	-6.32%
COC(=O)c1c(C)[nH]c(C(=O)/C=C/c2ccc(Cl)cc2)c1C	-47.4% (active)
CN(C)CC/C=C1\c2ccccc2CSc2ccccc21	-62.1% (active)
CCOC(=O)C1CCCN(C(=O)c2cncc(Br)c2)C1 (stereo not drawn)	-9.23%
Cc1ccc(Cl)cc1NC(=O)CSc1nc2ccccc2nc1Cc1ccccc1	3.51%
COc1ccc(CC(=O)N2N=C(C)CC2(O)C(F)(F)F)cc1 (stereo not drawn)	-2.03%
CCC1=Nc2cc(C(=O)NCCCN3CCOCC3)ccc2Sc2ccc(Br)cc21	11%
O=C(CN1C(=O)COc2ccccc21)NCCN1CCc2ccccc2C1	-39.4% (active)
CSc1ncccc1C(=O)Nc1ccc(C)cn1	25.9%
CCOc1ccc(N2CC(C)Cn3c2nc2c3c(=O)n(Cc3c(F)cccc3Cl)c(=O)n2C)cc1 (stereo not drawn)	-2.48%
Cc1cc(-c2ccc(S(=O)(=O)N3CCN(c4cccc(C(F)(F)F)c4)CC3)s2)on1	-24.5%
COc1ccc(-c2csc(-c3c(N)c(C(=O)c4ccc(OC)c(OC)c4)n4ccccc34)n2)cc1	-1.18%
Cc1cccc(C)c1-n1ncc(C(=O)NCCCN2CCCCC2)c1C1CCN(C(=O)OC(C)(C)C)CC1	40.2%

Source: PubChem BioAssay AID504652 (National Center for Advancing Translational Sciences (NCATS), 2011)
